ABCB6 inh MLPCN: inhibitors of human ABC transporter ABCB6; K562-ABCB6 porphyrin accumulation, flow cytometry, 1 h; hits give low values; fluorescence ratio to DMSO, % at 10 µM; 360,000 compounds, 0.19% hits; Q9NP58; AID 602162;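 active = fluorescence ratio to DMSO below 75%, the collection mean minus 3 SD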;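 also: signal is porphyrin accumulated inside mitochondria; 100% equals median channel fluorescence of DMSO control wells; lower ratio means ABCB6 inhibition with less porphyrin fluorescence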
MEKK3 PB1 HTS: MEKK3-MEK5 PB1 interaction, increase or decrease. bead-based flow cytometry, Alexa488-MEK5 binding to MEKK3; actives lie on both sides; 0 = blocked by unlabeled MEK5, 100 = vehicle. binding response (% of control), % at 10 µM. 290,000 compounds, 1.4% hits. AID 1529;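 active = binding response more than 3 SD above or below the average of its plate-row segment, actives on both sides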;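 also: Alexa488 bead fluorescence after subtracting the streptavidin-only scavenger bead signal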
Target sequence (Q99759 whole entry, looked up): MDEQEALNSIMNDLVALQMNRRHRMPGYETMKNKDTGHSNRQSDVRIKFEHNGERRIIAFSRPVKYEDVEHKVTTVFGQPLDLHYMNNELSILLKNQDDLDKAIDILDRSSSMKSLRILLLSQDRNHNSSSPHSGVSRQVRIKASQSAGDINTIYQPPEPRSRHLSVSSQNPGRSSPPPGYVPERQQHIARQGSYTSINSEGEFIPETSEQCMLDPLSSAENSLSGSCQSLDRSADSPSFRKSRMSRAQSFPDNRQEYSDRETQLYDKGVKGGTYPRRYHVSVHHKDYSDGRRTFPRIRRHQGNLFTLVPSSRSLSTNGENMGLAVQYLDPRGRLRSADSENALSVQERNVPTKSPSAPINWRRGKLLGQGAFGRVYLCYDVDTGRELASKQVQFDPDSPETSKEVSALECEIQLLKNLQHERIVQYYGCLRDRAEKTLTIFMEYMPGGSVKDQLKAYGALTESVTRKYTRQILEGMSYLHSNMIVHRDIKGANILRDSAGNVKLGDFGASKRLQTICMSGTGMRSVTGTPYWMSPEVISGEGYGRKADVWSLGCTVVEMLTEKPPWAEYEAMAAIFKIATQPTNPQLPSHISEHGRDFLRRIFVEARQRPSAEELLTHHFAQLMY
CRFBP-R2 block: CRF-BP/CRF-R2 complex antagonism; HEK293 CRF-R2/CRF-BP, CRF-induced calcium fluorescence; inhibition, % at 11.8 µM; 350,000 compounds, 0.59% hits;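 active = inhibition of the ligand-induced calcium signal above about 50% at the single tested concentration, limit read from the data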
CRFBP-R2 agonist: CRF-BP/CRF-R2 complex agonism | HEK293 CRF-R2/CRF-BP, calcium dye fluorescence (FLIPR); percent of saturating CRF peptide response | activation, % at 13.2 µM | 350,000 compounds, 0.46% hits;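 active = activation of at least 50%, plus an integration ratio under a set limit after plate pattern correction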;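 also: plate controls were neutral control wells without compound for no effect and CRF at EC100 for full effect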
MEKK2 mut-MEK5: signal of MEK5 binding to mutant human MEKK2 PB1 domain | percent response, % at 10 µM | 290,000 compounds, 0.35% hits | bead flow cytometry, Alexa488-MEK5 binding to MEKK2 mutant; in the data active = percent response above about 24%, passing the limit was not always enough
MEKK2 WT-MEK5: raises or lowers MEK5 binding to wildtype human MEKK2 PB1 domain | 290,000 compounds, 1.1% hits | AID 1531 | binding response (% of control), % at 10 µM | bead flow cytometry, Alexa488-MEK5 binding to MEKK2 WT; actives lie on both sides | Q9Y2U5; in the data active = binding response below about 67% or above about 130%
The depositor's hits bear a star; i = inactive; · = not tested or not shown. Rows were chosen to be rich in hits. Some 2.9% of all compounds tested hit in one or more screens of this group.

SMILES | ABCB6 inh MLPCN | MEKK3 PB1 HTS | CRFBP-R2 block | CRFBP-R2 agonist | MEKK2 mut-MEK5 | MEKK2 WT-MEK5
CCc1ccc(CN(Cc2cccnc2)C(=O)/C=C/c2ccc(OC)cc2)cc1 | 133 | 108 | 0 | 5 | 32* | 138*
c1ccn2cc(CSc3nnc4ccccn34)nc2c1 | 97 | 102 | 3 | 0 | 3 | 99
CCc1ccc(OCC2c3cc(OC)c(OC)cc3CCN2C(=S)NCCOC)cc1 (stereo not drawn) | 100 | 103 | 31 | 1 | 17 | 106
Cc1ccc(CCNC(=O)C2CCCN(c3ncnc4c3nc3n4CCCCC3)C2)cc1 (stereo not drawn) | 101 | 100 | 13 | 3 | 5 | 97
Cc1ccc(CNC(=O)COc2ccc(S(=O)(=O)N3CCCC3)cc2)cc1 | 97 | 99 | -5 | -1 | 5 | 102
COc1ccccc1/C=C/CN1CCC(n2nccc2NC(=O)CCc2ccccc2)CC1 | 103 | 103 | 4 | 0 | 11 | 138*
N#C/C(=C(/O)COC(=O)c1ccccc1O)c1nc2ccccc2s1 | 221 | 93 | 45 | 79* | -10 | 86
C=CCn1c(=O)/c(=C/c2cc(OC)c(OC)c(OC)c2)s/c1=C(/C#N)c1nc2ccccc2n1C | 105 | 95 | -48 | 62* | -1 | 79
c1ccc(-n2c(-c3ccncc3)nnc2-c2ccco2)cc1 | 95 | 99 | 56* | 0 | -4 | 95
COc1ccc(C(C(=O)NC2CCCCC2)N(Cc2cccs2)C(=O)Cc2c[nH]c3ccccc23)cc1OC (stereo not drawn) | 82 | 102 | 52* | 3 | -1 | 96
O=[N+]([O-])c1cc(/C=N/N/C(=N/c2ccccn2)c2ccccn2)ccc1O | 99 | 90 | 64* | 66* | -11 | 89
O=S(=O)(c1ccccc1)c1cnn(-c2ccccc2)c1-c1ccc(F)cc1 | 94 | 104 | 51* | -1 | -4 | 99
CC(OC(=O)C1CC1)C(=O)Nc1cc(Cl)cc(Cl)c1 (stereo not drawn) | 97 | · | 2 | -5 | · | ·
O=C(CC[C@H]1O[C@@H](n2ccc(=O)[nH]c2=O)[C@H](O)[C@@H]1O)N[C@H](Cc1ccccc1)C(=O)NCc1ccccc1 | 100 | · | · | · | · | ·
CCOC(=O)N1CCC(NC(=O)c2ccc(CO)c(C(=O)NC3CCN(C(=O)OCC)CC3)c2)CC1 | 122 | 122 | 2 | 0 | 1 | 117
Cc1ccccc1-n1ncc2c(SCC(=O)N3c4ccccc4CC3C)ncnc21 (stereo not drawn) | 97 | 106 | 54* | 7 | 4 | 104
CCOc1cccc2sc(N(CCN(C)C)C(=O)c3cc4ccccc4cc3OC)nc12 | 97 | 101 | -9 | 0 | 19 | 149*
CCCN1C(=O)/C(=C/c2c(NCCCOC(C)C)nc3c(C)cccn3c2=O)SC1=S | i | 94 | -233 | 191* | -4 | 71
CCO[C@@H]1OC(C(N)=O)=C[C@H](C(C)(C)C)[C@H]1CCCO | 101 | 105 | 109* | 1 | 0 | 102
Cc1ccc(-n2nc3c(c2NC(=O)c2ccc(OC(C)C)cc2)CS(=O)C3)cc1 (stereo not drawn) | 89 | 98 | 68* | -1 | -2 | 103
Cc1cc(CNC(=O)COC(=O)c2ccc(Cl)c(N)c2)cc(C)c1O | 103 | · | 11 | -1 | · | ·
CC(=O)c1c(C)oc2ccc(NS(=O)(=O)c3ccc(O)c(C(=O)O)c3)cc12 | 101 | 101 | -9 | 1 | 10 | 108
CCN1CCOC(CC(=O)Nc2ccc([N+](=O)[O-])cc2)C1=O (stereo not drawn) | 100 | 98 | 2 | -2 | 1 | 101
COc1ccc2c(c1)C(C1=C(O)CC(C)(C)CC1=O)C1=C(CC(C)(C)CC1=O)O2 (stereo not drawn) | 93 | 101 | 23 | 0 | 3 | 100
CC1=C(C(=O)OCc2ccccc2)C(/C=C/c2ccccc2)N2C(=O)CCSC2=N1 (stereo not drawn) | 95 | 108 | 69* | 3 | -1 | 112
COC(=O)C1CCN(C(=O)COC(=O)c2cc([N+](=O)[O-])ccc2N2CCOCC2)CC1 | 91 | · | 105* | 0 | · | ·
COc1ccccc1CN1CC(C(=O)N(C)Cc2ccc(C)o2)CCC1=O (stereo not drawn) | 100 | 101 | 2 | 1 | 5 | 102

Screening data deposited in PubChem by several laboratories.
